AMA1-RON2 inh: inhibitors of Plasmodium falciparum AMA1-RON2 interaction. AlphaScreen AMA1-biotinylated RON2 peptide binding. AID 720542. Potency, µM (series often up to 58.2 µM), actives largely listed as inhibitors. 360,000 compounds, 0.2% hits; also: nearly all actives have a fitted effect of over 45% in size
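AMA1 (3D7) with his tag at 25 nM final met compounds first, then biotinylated RON2 peptide at 25 nM; detection used donor plus acceptor beads, 10 µg/mL apiece, read by AlphaScreen after 30 min at room temperature.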
VACV mCherry inh: inhibitors of vaccinia virus infection (mCherry reporter signal) | 310,000 compounds, 0.63% hits | AID 720579 | Vaccinia virus mCherry reporter infection, fluorescence | Potency, µM (doses to about 36.5 µM), actives largely listed as inhibitors; calls by dose curve; tested in A549 cells; also: nearly all actives have a fitted effect of over 35% in size
Pf growth 96h: inhibits malaria parasite growth, 96 h; P. falciparum luciferase reporter growth, 96 h; Potency, µM (series often up to 28.7 µM), actives largely listed as inhibitors; 320,000 compounds, 6.9% hits
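Compounds incubated with erythrocytes infected by luciferase-expressing P. falciparum (2% hematocrit, 0.05% parasitemia final) for 96 hours, 37 C in 5% CO2. Growth inhibition scored as decreased luciferase luminescence.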
Pf growth 48h: inhibits P. falciparum growth in the first generation, 48 h; P. falciparum luciferase growth in erythrocytes, 48 h; Potency, µM (top dose mostly 28.7 µM), most hits filed as inhibitors; 310,000 compounds, 5.9% hits
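Read-out is firefly luciferase luminescence from an integrated reporter in P. falciparum, so falling signal marks reduced parasite growth. Infected erythrocytes were at 2% hematocrit and 0.1% parasitemia (final) in Albumax-supplemented RPMI 1640.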
Vaccinia Venus: inhibitors of vaccinia virus (Venus reporter). Vaccinia virus Venus reporter expression, fluorescence. Potency, µM (series often up to 36.5 µM), most hits filed as inhibitors. 330,000 compounds, 0.46% hits. AID 720580; calls by dose curve; tested in A549 cells; also: nearly all actives have a fitted effect of over 30% in size
Hits are given with their value; . = inactive; ? = inconclusive; / = no result given; [ ] = dose if it differs, or a comment. Sampled rows, rich in hits. Any-hit rate of the full collection: about 8.7%. Unless noted, calls follow the shape of the dose curve; as a rule, active = well fitted curve in the direction sought with a large enough effect; inconclusive = small, poorly fitted or top-dose-only effect, or another doubt; inactive = no such curve, though single readings can be large; an effect the other way counts as inactive or inconclusive.

SMILES | AMA1-RON2 inh | VACV mCherry inh | Pf growth 96h | Pf growth 48h | Vaccinia Venus
O=C(COc1cccc2cccnc12)Nc1cccc(S(=O)(=O)N2CCCC2)c1 | . | / | ? | 10µM | /
CCCCNC(=O)C(c1ccc(OCC(=O)OC)c(C(=O)OC)c1)N(CCc1ccccc1)C(=O)CCCCCN1C(=O)NC(c2ccc(-c3ccccc3)cc2)C(C(=O)OCc2ccccc2)=C1C (stereo not given) | / | / | 2.1µM | 1.9µM | /
CCc1nnc(NS(=O)(=O)c2ccc(NC(=O)c3ccc(S(=O)(=O)N(CC)CC)cc3)cc2)s1 | . | . | . | 13µM | .
C/C(=N\NC(=S)Nc1cccc(C)c1)c1cc2ccccc2o1 | . | . | 8.3µM | ? | .
c1ccc(-c2csc3ncnc(N4CCN(Cc5ccc6c(c5)OCO6)CC4)c23)cc1 | . | / | ? | 13.1µM | /
CC(=O)c1cccc(NC(=O)CSc2nc3ccccc3nc2Cc2ccc(F)cc2)c1 | / | . | / | / | .
CCN(CC(O)CON=C1c2ccccc2-c2ccccc21)S(=O)(=O)c1ccc(Cl)cc1 (stereo not given) | . | ? | ? | ? | .
Fc1ccc(-c2csc3ncnc(N4CCN(Cc5ccccc5)CC4)c23)cc1 | . | . | 9.28µM | ? | .
CCOC(=O)c1c(C)nc2sc3c(c2c1-c1ccc(OC)cc1)NC(c1ccc(OC)cc1)NC3=O (stereo not given) | . | / | 2.6µM | ? | .
CC(C)C(c1nnnn1C1CCCC1)N1c2ccccc2CC1C (stereo not given) | . | / | ? | 3.7µM | /
O=C(O)[C@]1(S(=O)(=O)c2ccccc2)C[C@@H]2ON=C(c3cccc(Br)c3)[C@@H]2C1 | . | . | . | . | .
COc1ccc2cc(CNCc3ccccc3C(F)(F)F)c(N3CCCC(CO)C3)nc2c1 (stereo not given) | / | . | / | / | .
O=C(CCC1N=C2c3ccccc3N=C(SCc3ccccc3Cl)N2C1=O)N1CCN(c2ccccc2)CC1 (stereo not given) | / | . | / | / | .
CC(=O)N1CCCc2cc(S(=O)(=O)NCc3ccccc3Cl)ccc21 | / | . | / | / | .
Cc1cc(C)nc(SCC(=O)Nc2ncc(Cc3cccc(Cl)c3Cl)s2)n1 | . | . | . | . | .
COc1cccc(C(=O)NCc2nc(-c3ccccc3)no2)c1OC | / | . | / | / | .
COc1ccc(NC(=O)c2c(C)oc3ccc(O)c(CN4CCN(Cc5ccccc5)CC4)c23)cc1 | / | .[7.34 µM] | / | / | .[7.34 µM]
COc1ccc(CN2CCOc3c(O)cc(-c4cc(C)c5ccc(F)cc5n4)cc3C2)c(O)c1 | / | . | / | / | .
CC1(C)CC(=O)C=C(NC2CCCCCCC2)C1 | . | / | 3.7µM | ? | /
CC(C)Cn1c(SCC(=O)N2CCc3ccccc3C2)nc(O)cc1=O | . | / | / | / | /
Oc1cc(Cl)ccc1Oc1ccc(Cl)cc1Cl | . | . | 6µM | 9.5µM | .
CCOc1ccc(N2CC(C)Cn3c2nc2c3c(=O)n(CC(=O)O)c(=O)n2C)cc1 (stereo not given) | / | . | / | / | .
Clc1ccc2c(NCc3ccccc3)ccnc2c1 | . | . | ? | ? | .
CCN(CC)S(=O)(=O)c1ccc(OC)c(NS(=O)(=O)Cc2ccccc2)c1 | . | / | 12µM | . | /
CCOc1ccccc1-c1c2cc(O)c(=O)cc-2oc2cc(O)c(O)cc12 | ? | . | . | 13µM | /
SMILES | AMA1-RON2 inh | VACV mCherry inh | Pf growth 96h | Pf growth 48h | Vaccinia Venus
Cc1c(C(=O)NCCc2ccncc2)cnn1-c1nccc(-c2ccccc2C(F)(F)F)n1 | / | . | / | / | .
Cc1ccc(N2CC(NC(=O)C(=O)c3c[nH]c4ccccc34)CC2=O)cc1 (stereo not given) | / | .[7.34 µM] | / | / | .[7.34 µM]
O=C(Cn1c(=O)nc(-c2ccccc2)c2ccccc21)Nc1ccc(Cl)cc1F | / | . | / | / | .
CCCNc1nc2c(c(=O)n(C)c(=O)n2C)n1Cc1ccc(F)cc1 | . | ? | . | . | .
Cc1[nH]nc(-c2ccc(OCc3cnn(-c4ccccc4)c3)c(C)c2O)c1Oc1ccccc1 | . | ? | ? | ? | ?
CCCCN(C)C(=O)C1CCN(CCCc2ccccc2)CC1 | . | . | / | 2.3µM | .
CC(C)C(c1nnnn1C1CCCCC1)N1CCc2ccccc21 (stereo not given) | . | . | / | 12µM | .
CCOc1cc(C(=O)Nc2nnc(CC)s2)ccc1OCC(=O)N1CCOCC1 | . | / | ? | 0.26µM | .
CCc1ccc(CNC(=O)CCCN2C(=O)CCn3nc(-c4cccn4C)cc32)cc1 | / | . | / | / | .
COc1cc(NC(=O)c2nc3cc(C)c(C)cc3n(C)c2=O)cc(OC)c1OC | / | . | / | / | .
CCOC(=O)c1c(-c2ccc(OC)cc2)csc1NC(=O)CCN1C(=O)c2ccccc2C1=O | . | . | ? | . | .
O=C(/C=C/c1ccccc1Cl)NCCc1ccccc1 | . | / | 12µM | ? | /
Cc1ccccc1-c1noc(CCC(=O)Nc2cccc(C)c2C)n1 | / | . | / | / | .
Cc1occc1C(=O)N/N=C/C(Br)=C\c1ccccc1 | . | . | 1.3µM | . | .
CCOC(=O)c1ccc(NC(=O)c2cccc(S(=O)(=O)N3CCN(C(C)=O)CC3)c2)cc1 | . | . | 9.28µM | ? | .
CCOc1ccc(CCNC(=O)COC(=O)CCc2cc(OC)c(OC)c(OC)c2)cc1OCC | . | . | ? | 13.1µM | .
Cc1ccc(Cn2cc(C(=O)c3ccc(F)cc3)c(=O)c3cc4c(cc32)OCO4)cc1 | / | . | / | / | .
Nc1cccc(Oc2cnccn2)c1 | . | / | . | / | /
C/C(=N/NS(=O)(=O)c1ccc(C)cc1C)c1c[nH]c2ccccc12 | . | 5µM | . | . | .
COc1cccc(NC(=O)CSc2nc3c(sc4ccccc43)c(=O)n2CCCN2CCCC2)c1 | . | / | . | 10µM | /
COc1ccc(OC)c(CCNC(=O)c2cc3c(=O)oc4ccc(C)cc4c3s2)c1 | / | . | / | / | .
O=C(Nc1ccccc1-c1ccccc1)NC1CC2CCCC(C1)N2CCc1ccccc1 (stereo not given) | . | . | ? | 5.22µM | .
Fc1ccc(-c2cc(C(F)(F)F)nc(NCc3ccccc3)n2)cc1 | / | . | / | / | .
O=C(NCCc1nc2ccccc2n1CCCOc1ccc2ccccc2c1)C1CCCCC1 | / | 3.16µM | / | / | ?
Cc1ccn(CC(=O)N2CCCC(N3CCN(c4ccccc4F)CC3)C2)n1 (stereo not given) | . | / | 13µM | . | /
SMILES | AMA1-RON2 inh | VACV mCherry inh | Pf growth 96h | Pf growth 48h | Vaccinia Venus
Cc1ccc(Nc2nc(C(=O)N3CCC(C(=O)NCc4ccccc4)CC3)cs2)cc1 | . | . | ? | ? | .
COc1cc(C(=O)NCc2ccc(S(N)(=O)=O)cc2)ccc1OCC(=O)Nc1cccc(C(F)(F)F)c1 | . | . | . | . | .
COc1ccc(-c2noc(C)c2-c2ccc3ccccc3n2)c(O)c1 | . | . | 15µM | 12µM | ?
C/C(=N\NC(=O)c1ccn(C)n1)c1ccc(NC(=O)C2CCC2)cc1 | . | / | . | . | /
c1ccc(CCn2nnnc2C(c2cccnc2)N2CCN(c3nc4ccccc4s3)CC2)cc1 (stereo not given) | . | ? | . | 13.1µM | .
COc1ccccc1Oc1ccc2c(c1)C(=O)N(c1cccc(O)c1)C2=O | . | . | . | 2.6µM | .
COc1cccc(NC(=O)C2CCN(c3nc4ccccc4nc3C(F)(F)F)CC2)c1 | / | . | / | / | .

Source: PubChem BioAssay (National Center for Advancing Translational Sciences (NCATS))
